Source: PubChem BioAssay
FBPA coupling cs: coupling enzyme interference in Giardia aldolase counter-screen; coupling enzyme system counterscreen, AmpLite Red fluorescence; activity change, negative = inhibition, % at 58.2 µM, hits read low; hit rate 0.67% among 290,000; AID 2472; in the data active means activity change below about -30%; further: on the % scale 0 is the no-effect control and ±100 the full control effect
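Coupling enzymes only (glyceraldehyde-3-phosphate) + compound, at 57.5 uM final, 10 min RT; add substrate/coupling/AmpLite Red mix, 20 min RT; fluorescence ex 525/em 598 nm. Actives flag coupling-system interference.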
EPAC2 agonist: agonists of human EPAC2 (RAPGEF4); EPAC2 activation, biochemical qHTS; response scale: 100% = 6.5 mM cAMP response; hit rate 0.079% among 360,000; Q8WZA2; Potency, µM (titrated, usually from 154 µM), inactives show top-dose activation, hits mostly activators; further: potency means the concentration at half of the fitted maximal effect; nearly all actives have a fitted effect of over 50% in size
Target sequence (Q8WZA2 whole entry, looked up): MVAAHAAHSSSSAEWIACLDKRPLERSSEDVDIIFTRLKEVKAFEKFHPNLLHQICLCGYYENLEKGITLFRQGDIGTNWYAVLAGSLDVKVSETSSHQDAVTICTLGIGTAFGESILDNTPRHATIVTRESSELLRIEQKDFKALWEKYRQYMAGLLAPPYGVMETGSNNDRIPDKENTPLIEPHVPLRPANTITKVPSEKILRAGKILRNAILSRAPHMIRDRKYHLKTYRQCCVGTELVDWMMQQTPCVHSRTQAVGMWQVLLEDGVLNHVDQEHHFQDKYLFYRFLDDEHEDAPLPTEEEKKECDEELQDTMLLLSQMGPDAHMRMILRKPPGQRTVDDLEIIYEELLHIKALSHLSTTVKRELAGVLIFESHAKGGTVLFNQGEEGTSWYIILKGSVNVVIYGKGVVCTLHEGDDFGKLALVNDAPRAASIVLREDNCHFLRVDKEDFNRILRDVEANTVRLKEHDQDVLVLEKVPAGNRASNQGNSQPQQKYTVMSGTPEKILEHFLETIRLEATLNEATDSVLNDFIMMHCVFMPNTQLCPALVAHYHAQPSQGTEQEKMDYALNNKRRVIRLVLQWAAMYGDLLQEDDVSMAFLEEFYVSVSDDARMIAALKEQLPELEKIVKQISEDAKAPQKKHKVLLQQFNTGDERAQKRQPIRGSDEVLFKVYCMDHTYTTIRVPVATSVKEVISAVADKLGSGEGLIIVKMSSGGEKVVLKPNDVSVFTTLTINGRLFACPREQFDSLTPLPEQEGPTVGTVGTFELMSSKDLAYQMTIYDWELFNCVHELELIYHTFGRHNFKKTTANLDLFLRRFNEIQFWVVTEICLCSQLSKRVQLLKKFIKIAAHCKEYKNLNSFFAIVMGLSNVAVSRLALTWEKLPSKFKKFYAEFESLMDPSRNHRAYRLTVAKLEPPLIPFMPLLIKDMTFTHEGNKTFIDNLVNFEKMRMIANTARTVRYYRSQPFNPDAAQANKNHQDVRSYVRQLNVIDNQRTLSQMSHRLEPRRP
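EPAC2 (100 nM) mixed with Rap1B loaded with BODIPY-GDP (250 nM) plus 50 uM unlabeled GDP; compounds pinned in, 5 min RT, then read every 5 min for 30 min (ex 480, em 540 nm). Normalized to cAMP control.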
USP1-UAF1 inh: inhibitors of human USP1/UAF1 deubiquitinase. O94782. Potency, µM (top dose mostly 57.1 µM), for inactives: top-dose activity change, negative = inhibition, most hits filed as inhibitors. AID 743255. hit rate 0.23% among 390,000. recombinant USP1/UAF1, Ub-Rhodamine cleavage fluorescence; further: potency means the concentration at half of the fitted maximal effect; on the % scale 0 is the no-effect control and ±100 the full control effect; nearly all actives have a fitted effect of over 60% in size
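In this screen, compounds sit with the deubiquitinase complex (1nM) for 15 min at room temperature before Ub-Rho is added at 150nM final. Fluorescence rise is then followed for 6 reads every 60 seconds.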
EPAC1 antag: antagonists of human EPAC1; EPAC1 GEF assay, Rap1b-BODIPY-GDP exchange fluorescence; Potency, µM (doses to about 115 µM), for the others: at the highest dose activity change, negative = inhibition, actives largely listed as inhibitors; hit rate 0.14% among 360,000;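 further: potency means the concentration at half of the fitted maximal effect; plate controls were vehicle for no effect and positive control for full effect; nearly all actives have a fitted effect of over 50% in size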
EPAC2 antagonist: antagonists of human EPAC2; Q8WZA2; EPAC2 GEF exchange of Rap1B-BODIPY-GDP, fluorescence; Potency, µM (titrated, usually from 114 µM), inactives show top-dose activity, negative = inhibition, usual class: inhibitors; hit rate 0.18% among 360,000; further: potency means the concentration at half of the fitted maximal effect; on the % scale 0 is the no-effect control and ±100 the full control effect; nearly all actives have a fitted effect of over 45% in size
EPAC1 agonist: activates human EPAC1 exchange factor. Potency, µM (series often up to 154 µM), inactives show top-dose activation, usual class: activators. hit rate 0.073% among 360,000. EPAC1 agonist qHTS, biochemical assay; response scale: 100% = response to 6.5 mM cAMP. O95398; further: potency means the concentration at half of the fitted maximal effect; nearly all actives have a fitted effect of over 60% in size
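Nucleotide exchange by EPAC1 (100 nM) on Rap1B–BODIPY-GDP (250 nM) in the presence of 50 uM GDP is tracked fluorescently at 480/540 nm over 30 min. Signals are normalized to a 6.5 mM cAMP control.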
* hit, by the source's call; i = inactive; ? = inconclusive; / = no result given; + = active, no number; ! = repeats disagree; [ ] = remark or other dose. An excerpt weighted towards active compounds, which were near 0.87% of everything screened. Unless noted, the call rests on the fitted dose curve; in most records, active means well fitted curve in the direction sought with a large enough effect; inconclusive means small, poorly fitted or top-dose-only effect, or another doubt; inactive means no such curve, though single readings can be large; an effect the other way counts as inactive or inconclusive.

SMILES | FBPA coupling cs | EPAC2 agonist | USP1-UAF1 inh | EPAC1 antag | EPAC2 antagonist | EPAC1 agonist
COc1ccc(NC2=C(NCCO)C(=O)c3ccccc3C2=O)cc1 | -43.2* | -3.4% | 25.1µM* | -27.4% | -5.0% | -0.7%
CC(=O)Nc1ccc(Nc2c3c4c(cccc4n(C)c2=O)C(=O)c2ccccc2-3)cc1 | -2.0 | 112µM* | ? | 35.0% | 11.5% | ?
CN(CCc1ccccn1)C(=O)Nc1ccc(F)cc1 | -3.0 | 6.31µM* | -6.8% | 4.2% | 5.2% | 1.0%
CCN(CC)C(=O)/C(=C/c1cccc([N+](=O)[O-])c1)NC(=O)c1ccco1 | 2.5 | -0.4% | -2.5% | -6.0% | -6.4% | -2.4%
COc1cc(/C=C2\SC(=S)N(CC(=O)O)C2=O)ccc1OS(=O)(=O)c1ccc(C)cc1 | / | -11.6% | -16.1% | 89.1µM* | ? | -11.5%
COc1cc(/C=C2/SC(=S)N(CC(=O)O)C2=O)ccc1OC(=O)c1cccs1 | 11.1 | 12.2% | -14.1% | 79.4µM* | ? | -8.3%
Cc1ccc(S(=O)(=O)N2[C@@H](c3cccc(Cl)c3)C(C(=O)O)=CC[C@H]2c2ccc(C(C)C)cc2)cc1 | / | -9.1% | ? | 56.2µM* | -27.6% | -15.7%
CN(C)c1ccc(NC(=O)N2CCOCC2)cc1 | -31.5* | 7.7% | -9.7% | -6.4% | 4.6% | 0.6%
O=C(NC(=S)NC1CCS(=O)(=O)C1)c1ccccc1 (stereo not given) | / | 3.3% | -18.6% | -4.8% | 12.0% | -6.2%
CCN(CC)c1ccc2cc(C=O)c(=O)oc2c1 | 0.5 | 100µM* | 15.8µM* | 73.3% | 18.0% | 100µM*
Fc1ccc(NC(=S)Nc2cccc3ccccc23)cc1F | -2.2 | 14.4% | -26.8% | -13.8% | 0.6% | -8.5%
Cc1ccc(S(=O)(=O)N(C)C)cc1NC(=S)Nc1cccc2ccccc12 | -2.6 | 19.4% | ? | -9.4% | 6.6% | -9.2%
CC(=O)N1CCc2cc(S(=O)(=O)CCC(=O)Nc3cc(C)cc(C)c3)ccc21 | 0.7 | 5.7% | -12.3% | -25.2% | 2.9% | 7.5%
COc1ccc(N2CCN(C(=O)CCc3ccccc3OC)CC2)cc1 | 1.8 | 9.5% | -10.5% | 89.1µM* | 1.4% | -171.5%
Cc1ccc2sc(NNC(=O)c3cc(=O)c4ccccc4o3)nc2c1C | -47.1* | -8.3% | 31.6µM* | -16.1% | 12.1% | -13.2%
COc1ccc(-c2csc3ncn(-c4ccc(C)cc4)c(=O)c23)cc1OC | 4.6 | 5.8% | -18.2% | -26.6% | 44.7µM* | -0.2%
Cc1cccc(C)c1OC(=O)c1ccccc1 | / | 6.6% | -1.9% | -8.0% | 50.1µM* | -0.9%
CCOC(=O)c1c(C)[nH]c(C)c1S(=O)(=O)N1CCC(C(=O)NCc2cccc(OC)c2)CC1 | / | / | -20.7% | / | / | /
C/C(Cn1cnc([N+](=O)[O-])n1)=N\NC(=O)c1cccc(F)c1 | -5.1 | -4.5% | -7.3% | -2.0% | 10.0% | 1.3%
COc1ccccc1NC(=O)C1=C(C)NC(=O)NC1c1ccccc1[N+](=O)[O-] (stereo not given) | -40.8* | 2.5% | 4.7% | 4.6% | -7.1% | 12.7%
CC(=O)NN1C(=O)c2ccc3c4c(ccc(c24)C1=O)C(=O)N(NC(C)=O)C3=O | -32.1* | 1.3% | -14.5% | -4.9% | -6.6% | -4.4%
CN(N=Nc1cccc([N+](=O)[O-])c1)c1ccccc1 | -1.3 | 3.8% | -18.8% | -5.3% | -14.4% | 26.7%
CCOC(=O)c1c(C)n(-c2ccc(C)cc2)c2c(CC(C)=O)c(Br)c(OC)c(O)c12 | -0.1 | -0.3% | 7.2% | -3.5% | -3.0% | 5.8%
COC1=C/C(=C/c2c(N)n3c(nc2=O)sc2cc(S(C)(=O)=O)ccc23)C=CC1=O | 3.8 | 14.3% | ? | -3.3% | -13.7% | 5.6%
C(=Cc1c[nH]c2ccccc12)c1nccc2ccccc12 | / | 19.1% | ? | 2.3% | 10.3% | -0.8%
SMILES | FBPA coupling cs | EPAC2 agonist | USP1-UAF1 inh | EPAC1 antag | EPAC2 antagonist | EPAC1 agonist
Cc1nn2c3c(cnc2c1-c1ccccc1)C(=O)CCC3 | 0.6 | -4.2% | -21.7% | 13.4% | 5.1% | -4.1%
CS(=O)(=O)c1ccc2c(c1)sc1nc(=O)c(/C=C3/C=CC(=O)C(O)=C3)c(N)n12 | -4.0 | 1.4% | ? | 50.1µM* | 0.1% | -5.4%
COc1cc2cc(C(c3nnnn3C(C)(C)C)N3CCc4ccccc4C3)c(=O)[nH]c2cc1OC (stereo not given) | -3.3 | 11.7% | -10.6% | -1.5% | -7.1% | 7.3%
CCOc1ccc(C=Nc2cccc3ncccc23)cc1 | -42.2* | 6.9% | -19.7% | -0.8% | 0.2%[57.1 µM] | -2.3%
OCCCNC(=S)Nc1ccc2nc(-c3ccccn3)c(-c3ccccn3)nc2c1 | -33.5* | 3.7% | -12.6% | -0.2% | -1.3% | -2.0%
CN1c2ccccc2C(C)(C)C12C=Nc1c(ccc3ccccc13)O2 (stereo not given) | -78.1* | 11.4% | ? | ? | 8.6% | 8.2%
CNS(=O)(=O)c1cccc(C(=O)OC2CCOC2=O)c1 (stereo not given) | 1.3 | -3.0% | -19.4% | 10.1% | -0.8% | 15.3%
O=c1c2ccccc2sn1-c1ccc(Cl)cc1Cl | / | 1.8% | -22.2% | 0.4% | 11.2µM* | -0.8%
CCCCNc1c2c3c(cccc3n(C)c1=O)C(=O)c1ccccc1-2 | 0.2 | 62.3% | i | 206.2% | 200.7% | 60.0%
COc1cc(/C=C2\C(=O)N(c3ccc(NC(C)=O)cc3)N=C2c2ccccc2)ccc1O | 0.2 | 12.3% | -10.8% | -11.8% | 19.3% | 10.5%
O=c1[nH]c(Nc2ccccc2)cc2cc(Br)ccc12 | / | 6.4% | 1.12µM* | ? | -10.2% | -5.1%
CCCC[n+]1ccn(C2=C([O-])c3ccccc3C(=O)/C2=N\S(=O)(=O)c2ccc(Cl)cc2)c1 | -45.5* | -0.8% | ? | -9.7% | 1.7% | -20.0%
O=C(Nc1ccc(C(=O)O)cc1)/C(=C\C=C\c1ccccc1)NC(=O)c1ccc(Br)cc1 | 4.3 | 5.7% | + | -24.3% | ? | 2.8%
COc1cc2nc(N3CCNCC3)nc(N)c2cc1OC | -3.3 | 22.7% | -25.4% | ? | 31.6µM* | 8.7%
Cc1c2oc3c(C)ccc(C(=O)N[C@@H]4C(=O)N[C@H](C(C)C)C(=O)N5CCC[C@H]5C(=O)N(C)CC(=O)N(C)[C@@H](C(C)C)C(=O)O[C@@H]4C)c3nc-2c(C(=O)N[C@@H]2C(=O)N[C@H](C(C)C)C(=O)N3CCC[C@H]3C(=O)N(C)CC(=O)N(C)[C@@H](C(C)C)C(=O)O[C@@H]2C)c(N)c1=O | -35.7* | / | / | / | / | /
COc1cccc2cc(C(C)N(CCCN3CCOCC3)C(=S)Nc3cc(C)cc(C)c3)oc12 (stereo not given) | -1.0 | -0.6% | -22.5% | ? | -0.9% | -2.5%
O=C(NNC(=O)C1CC1c1ccccc1)c1ccccc1[N+](=O)[O-] (stereo not given) | -1.3 | 3.1% | -9.2% | -0.4% | -3.7% | -2.2%
Cc1ccc(NS(=O)(=O)c2ccc(Br)s2)nc1 | -36.8* | 7.5% | -21.3% | -8.3% | 2.9% | 9.4%
